Test results reported in the supplement of paper PMC4466140.

Experiments:
Assay in all cases: SPOT peptide array binding signal intensity (averaged, normalized) (arbitrary units (background-subtracted, floor 0; scale differs between SH3 domains)); higher = stronger binding of the SH3 domain to the peptide
AgAbp1 = target: AgAbp1
Method in brief: (§1)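 Detection of bound protein relied on anti-GST antibody, an HRP anti-mouse secondary and luminol, with imaging and quantification in Genespotter. The bound protein was GST-fused SH3 domains from four yeast species, incubated at 10 μg/ml overnight at 4°C in TBS-based blocking buffer on cellulose membranes carrying synthetic 15-mer peptides with cysteines replaced by serines. Binding signal is normalized, background-subtracted spot intensity averaged over replicates, in arbitrary units that differ between domains.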

AgBbc1 = target: AgBbc1
Method in brief: as §1

AgBem1-D1 = target: AgBem1-D1
Method in brief: as §1

AgBzz1-D1 = target: AgBzz1-D1
Method in brief: as §1

AgBzz1-D2 = target: AgBzz1-D2
Method in brief: as §1

AgCyk3 = target: AgCyk3
Method in brief: as §1

AgFus1 = target: AgFus1
Method in brief: as §1

AgHof1 = target: AgHof1
Method in brief: as §1

AgHse1 = target: AgHse1
Method in brief: as §1

AgLsb1 = target: AgLsb1
Method in brief: as §1

AgLsb4 = target: AgLsb4
Method in brief: as §1

AgMyo5 = target: AgMyo5
Method in brief: as §1

AgNbp2 = target: AgNbp2
Method in brief: as §1

AgRvs167 = target: AgRvs167
Method in brief: as §1

AgSho1 = target: AgSho1
Method in brief: as §1

AgSla1-D1-D2 = target: AgSla1-D1-D2
Method in brief: as §1

AgSla1-D3 = target: AgSla1-D3
Method in brief: as §1

CaAbp1-D1 = target: CaAbp1-D1
Method in brief: as §1

CaAbp1-D2 = target: CaAbp1-D2
Method in brief: as §1

CaBbc1 = target: CaBbc1
Method in brief: as §1

CaBem1-D1 = target: CaBem1-D1
Method in brief: as §1

CaBzz1-D1 = target: CaBzz1-D1
Method in brief: as §1

CaBzz1-D2 = target: CaBzz1-D2
Method in brief: as §1

CaCyk3 = target: CaCyk3
Method in brief: as §1

CaFus1 = target: CaFus1
Method in brief: as §1

CaHof1 = target: CaHof1
Method in brief: as §1

CaHse1 = target: CaHse1
Method in brief: as §1

CaLsb1 = target: CaLsb1
Method in brief: as §1

CaLsb4 = target: CaLsb4
Method in brief: as §1

CaMyo5 = target: CaMyo5
Method in brief: as §1

CaNbp2 = target: CaNbp2
Method in brief: as §1

CaRvs167 = target: CaRvs167
Method in brief: as §1

CaRvs167-3 = target: CaRvs167-3
Method in brief: as §1

CaSho1 = target: CaSho1
Method in brief: as §1

CaSla1-D1-D2 = target: CaSla1-D1-D2
Method in brief: as §1

CaSla1-D3 = target: CaSla1-D3
Method in brief: as §1

ScAbp1 = target: ScAbp1
Method in brief: as §1

Binder: ERPKRRAPPPVPKKP
- SPOT peptide array binding signal intensity (AgAbp1): 1360
- SPOT peptide array binding signal intensity (AgBbc1): 936
- SPOT peptide array binding signal intensity (AgBem1-D1): 86.5
- SPOT peptide array binding signal intensity (AgBzz1-D1): 1350
- SPOT peptide array binding signal intensity (AgBzz1-D2): 1190
- SPOT peptide array binding signal intensity (AgCyk3): 2
- SPOT peptide array binding signal intensity (AgFus1): 3.5
- SPOT peptide array binding signal intensity (AgHof1): 124
- SPOT peptide array binding signal intensity (AgHse1): 22
- SPOT peptide array binding signal intensity (AgLsb1): 62.5
- SPOT peptide array binding signal intensity (AgLsb4): 25
- SPOT peptide array binding signal intensity (AgMyo5): 359
- SPOT peptide array binding signal intensity (AgNbp2): 292
- SPOT peptide array binding signal intensity (AgRvs167): 1.83
- SPOT peptide array binding signal intensity (AgSho1): 83
- SPOT peptide array binding signal intensity (AgSla1-D1-D2): 7
- SPOT peptide array binding signal intensity (AgSla1-D3): 140
- SPOT peptide array binding signal intensity (CaAbp1-D1): 1770
- SPOT peptide array binding signal intensity (CaAbp1-D2): 1480
- SPOT peptide array binding signal intensity (CaBbc1): 1090
- SPOT peptide array binding signal intensity (CaBem1-D1): 42.5
- SPOT peptide array binding signal intensity (CaBzz1-D1): 6780
- SPOT peptide array binding signal intensity (CaBzz1-D2): 3000
- SPOT peptide array binding signal intensity (CaCyk3): 29
- SPOT peptide array binding signal intensity (CaFus1): 30
- SPOT peptide array binding signal intensity (CaHof1): 0.5
- SPOT peptide array binding signal intensity (CaHse1): 24.8
- SPOT peptide array binding signal intensity (CaLsb1): ≤ 0
- SPOT peptide array binding signal intensity (CaLsb4): 243
- SPOT peptide array binding signal intensity (CaMyo5): 4.5
- SPOT peptide array binding signal intensity (CaNbp2): 814
- SPOT peptide array binding signal intensity (CaRvs167): 16.7
- SPOT peptide array binding signal intensity (CaRvs167-3): 0.75
- SPOT peptide array binding signal intensity (CaSho1): 6
- SPOT peptide array binding signal intensity (CaSla1-D1-D2): 2360
- SPOT peptide array binding signal intensity (CaSla1-D3): 698
- SPOT peptide array binding signal intensity (ScAbp1): 2010
